Assay [1] in a line: A CellTox Green Cytotoxicity Assay to monitor cytotoxicity in HEK293 cells - 40 hour (AID 1224871). Also: nearly all actives have a fitted effect of over 45% in size. Also: potency is read from the fitted curve at half-maximal effect. In short, it runs like this: (§1)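 Read-out: fluorescence of a cell-impermeant cyanine dye staining DNA of dead cells, proportional to cytotoxicity. HEK293, 600 cells/well with reagent, compound (23 nL DMSO) added after 5 h; reads at 0, 8, 16, 24, 32, 40 h.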
A short description of assay [2]: qHTS RealTime-Glo MT Cell Viability Assay in HepG2 cells - 8 hour (AID 1224873). Also: nearly all actives have a fitted effect of over 55% in size. Also: potency is read from the fitted curve at half-maximal effect. In short, it runs like this: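 HepG2 cells mixed with RealTime-Glo MT reagents (NanoLuc plus cell-permeant prosubstrate) were seeded at 600 cells/well, incubated 5 h at 37 C/5% CO2, then pinned with compounds in DMSO; nonlytic luminescence tracked viability during 40 h treatment.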
For orientation: qHTS replaces the single test concentration by a dilution series.

A short description of assay [3]: A CellTox Green Cytotoxicity Assay to monitor cytotoxicity in HEK293 cells - 24 hour (AID 1224875). Also: nearly all actives have a fitted effect of over 45% in size. Also: potency is read from the fitted curve at half-maximal effect. In short, it runs like this: as §1
Assay [4] can be described thus: A CellTox Green Cytotoxicity Assay to monitor cytotoxicity in HepG2 cells - 16 hour (AID 1224876). Also: nearly all actives have a fitted effect of over 45% in size. Also: potency is read from the fitted curve at half-maximal effect. In short, it runs like this: (§2)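 HepG2, 600 cells/well premixed w/ CellTox Green; 5 h settle, 37 C/5% CO2; pintool cpd add (DMSO); 37 C, 40 h; fluorescence read at 0, 8, 16, 24, 32, 40 h.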
Assay [5] can be described thus: qHTS RealTime-Glo MT Cell Viability Assay in HepG2 cells - 32 hour (AID 1224877). Also: nearly all actives have a fitted effect of over 55% in size. Also: potency is read from the fitted curve at half-maximal effect. In short, it runs like this:
(§3)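 Cell number in HepG2 cultures estimated from NanoLuc luminescence generated by metabolic reduction of a prosubstrate by living cells. The homogeneous, nonlytic format allowed repeated reads at 0, 8, 16, 24, 32 and 40 h of compound exposure.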

Assay [6] is described as follows: A CellTox Green Cytotoxicity Assay to monitor cytotoxicity in HepG2 cells - 24 hour (AID 1224878). Also: nearly all actives have a fitted effect of over 45% in size. Also: potency is read from the fitted curve at half-maximal effect. In short, it runs like this: as §2
Assay [7] is described as follows: A CellTox Green Cytotoxicity Assay to monitor cytotoxicity in HepG2 cells - 40 hour (AID 1224879). Also: nearly all actives have a fitted effect of over 40% in size. Also: potency is read from the fitted curve at half-maximal effect. In short, it runs like this: as §2
The nature of assay [8]: A CellTox Green Cytotoxicity Assay to monitor cytotoxicity in HEK293 cells - 32 hour (AID 1224881). Also: nearly all actives have a fitted effect of over 40% in size. Also: potency is read from the fitted curve at half-maximal effect. In short, it runs like this:
as §1

Assay [9] in a line: A CellTox Green Cytotoxicity Assay to monitor cytotoxicity in HepG2 cells - 0 hour (AID 1224882). Also: nearly all actives have a fitted effect of over 35% in size. In short, it runs like this:
as §2

Assay [10] can be described thus: A CellTox Green Cytotoxicity Assay to monitor cytotoxicity in HEK293 cells - 8 hour (AID 1224884). Also: nearly all actives have a fitted effect of over 35% in size. Also: potency is read from the fitted curve at half-maximal effect. In short, it runs like this:
as §1

Assay [11] is described as follows: qHTS RealTime-Glo MT Cell Viability Assay in HepG2 cells - 16 hour (AID 1224885). Also: nearly all actives have a fitted effect of over 50% in size. Also: potency is read from the fitted curve at half-maximal effect. In short, it runs like this:
as §3

The nature of assay [12]: A CellTox Green Cytotoxicity Assay to monitor cytotoxicity in HEK293 cells - 16 hour (AID 1224888). Also: nearly all actives have a fitted effect of over 35% in size. Also: potency is read from the fitted curve at half-maximal effect. In short, it runs like this:
as §1

Assay [13] in a line: qHTS RealTime-Glo MT Cell Viability Assay in HepG2 cells - 0 hour (AID 1224889). Also: nearly all actives have a fitted effect of over 50% in size. Also: potency is read from the fitted curve at half-maximal effect. In short, it runs like this:
as §3

Assay [14] in a line: A CellTox Green Cytotoxicity Assay to monitor cytotoxicity in HepG2 cells - 8 hour (AID 1224890). Also: nearly all actives have a fitted effect of over 45% in size. Also: potency is read from the fitted curve at half-maximal effect. In short, it runs like this: as §2
A short description of assay [15]: qHTS RealTime-Glo MT Cell Viability Assay in HEK293 cells - 40 hour (AID 1224874). Also: nearly all actives have a fitted effect of over 50% in size. Also: potency is read from the fitted curve at half-maximal effect. As to conditions: RealTime-Glo luminescence; max response: stronger effect = lower value. In short, it runs like this:
(§4)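 Luminescence readout at each listed time point; HEK293, 600 cells/well, RealTime-Glo MT reagent added with cells; compounds pinned (23 nL in DMSO) after 5 h at 37 C; continuous culture at 37 C.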

A short description of assay [16]: qHTS RealTime-Glo MT Cell Viability Assay in HEK293 cells - 0 hour (AID 1224880). In short, it runs like this: as §4
The nature of assay [17]: A CellTox Green Cytotoxicity Assay to monitor cytotoxicity in HepG2 cells - 32 hour (AID 1224883). Also: nearly all actives have a fitted effect of over 50% in size. Also: potency is read from the fitted curve at half-maximal effect. In short, it runs like this:
as §2

Assay [18] in a line: qHTS RealTime-Glo MT Cell Viability Assay in HEK293 cells - 24 hour (AID 1224886). Also: nearly all actives have a fitted effect of over 50% in size. Also: potency is read from the fitted curve at half-maximal effect. In short, it runs like this: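 Homogeneous bioluminescent viability format in HEK293 cells (600 cells/well). Following 5 h at 37 C/5% CO2, 23 nL compound was pintooled; the signal was measured repeatedly during 40 h incubation.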
Assay [19] is described as follows: qHTS RealTime-Glo MT Cell Viability Assay in HEK293 cells - 8 hour (AID 1224887). Also: nearly all actives have a fitted effect of over 50% in size. Also: potency is read from the fitted curve at half-maximal effect. In short, it runs like this:
as §4

Values joined by “and” are separate entries in the source; they are usually repeats but may differ in a detail not shown here. Equal values may be shown once. Inconclusive results are not listed. Some compounds were tested as several samples or in several runs, with calls that do not always agree. Active and inactive are the calls of the source. Calls follow the shape of the dose curve; as a rule, active = well fitted curve in the direction sought with a large enough effect in the repeat runs; inconclusive = weak or mixed curves; inactive = no such curve, though single readings can be large; an effect the other way counts as inactive or inconclusive.
% is scaled to controls: 0 for no effect and ±100 for the full control effect.

In the case of `COc1ccc(OC)c(C=O)c1`, the Potency result in [1], in assay [2], in assay [3], in assay [4], in assay [5] and in assay [6] was “inactive” throughout. For the same compound, the Potency result in assay [7], in assay [8], in assay [9], in assay [10], in assay [11] and in assay [12] was “inactive” each time. Further, the Potency result in assay [13] and in assay [14] was “inactive” throughout.
As for `C[C@@H]1O[C@@H](O[C@@H]2C=C3CC[C@@H]4[C@H](CC[C@]5(C)[C@@H](c6ccc(=O)oc6)CC[C@]45O)[C@@]3(C)CC2)[C@H](O)[C@H](O)[C@H]1O`, the Potency entry in assay [1], in assay [2], in assay [3], in assay [4], in assay [5] and in assay [6] was “inactive” throughout. For the same compound, the Potency result in [7], in [16], in assay [8], in [9], in assay [17] and in assay [11] was “inactive” in each case. Moreover, the Potency result in assay [12], in assay [13] and in [14] was “inactive” throughout. Besides, the Potency in assay [15] is 0.019 µM (active); in assay [18], 0.0301 µM (active).
For `CCC(C)(C)C(=O)OC1=C(c2ccc(Cl)cc2Cl)C(=O)OC12CCCCC2`, the Potency entry in assay [1], in assay [2], in [3], in assay [4], in assay [5] and in [6] was “inactive” in each case. The Potency result in assay [7], in [17], in assay [10], in [11], in assay [18] and in [19] was “inactive” in each case. The Potency result in [12] and in [14] was “inactive” throughout. Besides, the max response in [15] was -14% (inactive). The Potency in assay [13] was 34.7 µM (active).
With `c1cc[c]([Sb]([c]2ccccc2)[c]2ccccc2)cc1`, the Potency entry in [1], in [2], in assay [3], in assay [4], in assay [5] and in assay [6] was “inactive” each time. Further, the Potency entry in assay [7], in [16], in [9], in [17], in assay [11] and in [19] was “inactive” in each case. The Potency result in assay [12], in assay [13] and in assay [14] was “inactive” in each case. The Potency in [15] was 54.9 µM (active).
`Clc1ccc(COC(Cn2ccnc2)c2ccc(Cl)cc2Cl)cc1` (configuration not stated): the Potency in assay [1] is 45.7 µM (active) and 54.7 µM (active) and inactive; in assay [2] it was 43.5 µM (active); in assay [15] it was 16.2 µM (active) and 24.4 µM (active); in assay [5], 48.8 µM (active); in [6], 45.7 µM (active) and 54.7 µM (active); in assay [7] it was 45.7 µM (active) and 54.7 µM (active) and 16.9 µM (active). In addition, the Potency was 45.7 µM (active) and 54.7 µM (active) and 15.1 µM (active) in [17]; 43.5 µM (active) in [11]; 18.2 µM (active) and 21.8 µM (active) in assay [18]; 20.4 µM (active) and 21.8 µM (active) in assay [19]; “inactive and 54.7 µM (active)” in assay [14]. For the same compound, the Potency entry in assay [16], in assay [9], in [10] and in assay [13] was “inactive” throughout.
With `Clc1ccc(-c2ccc(Cl)c(Cl)c2Cl)c(Cl)c1Cl`, the Potency entry in assay [1], in assay [2], in assay [3], in assay [4], in assay [5] and in [6] was “inactive” throughout. Besides, the Potency entry in assay [7], in [16], in assay [8], in [9], in [17] and in assay [10] was “inactive” each time. For the same compound, the Potency entry in [11], in [12], in [13] and in assay [14] was “inactive” in each case.
For `NC(=O)CCl`, the Potency result in [1], in assay [2], in assay [3], in [5], in assay [6] and in [7] was “inactive” in each case. Also, the Potency entry in assay [16], in assay [8], in assay [9], in assay [17], in assay [10] and in assay [11] was “inactive” in each case. Besides, the Potency result in [18], in assay [19], in [12], in [13] and in assay [14] was “inactive” throughout. Moreover, the max response in assay [15] was 11.6% (inactive).
Turning to `C[C@H]1O[C@@H](O[C@H]2[C@@H](O)C[C@H](O[C@H]3[C@@H](O)C[C@H](O[C@H]4CC[C@@]5(C)[C@H](CC[C@@H]6[C@@H]5CC[C@]5(C)[C@@H](C7=CC(=O)OC7)CC[C@]65O)C4)O[C@@H]3C)O[C@@H]2C)C[C@H](O)[C@@H]1O`, the Potency entry in assay [1], in assay [2], in assay [3], in assay [4], in [5] and in assay [6] was “inactive” in each case. In addition, the Potency result in [7], in assay [8], in assay [9], in [17], in assay [10] and in assay [11] was “inactive” each time. Besides, the Potency result in assay [19], in [12], in [13] and in assay [14] was “inactive” in each case. Also, the Potency is 31.1 nM (active) and 95.2 nM (active) in [15]; 34.9 nM (active) and 84.9 nM (active) in assay [18].
As to `[CH3][Hg][Cl]`, the Potency in assay [1] is 6.9 µM (active); in assay [2], 15.5 µM (active); in assay [15], 3.88 µM (active); in assay [3] it was 7.74 µM (active); in assay [4] it was 12.3 µM (active); in [5], 10.9 µM (active). In addition, the Potency in assay [6] was 12.3 µM (active); in assay [7] it was 12.3 µM (active); in assay [8] it was 7.74 µM (active); in assay [17], 12.3 µM (active); in assay [11], 10.9 µM (active); in assay [18] it was 4.89 µM (active). In addition, the Potency was 6.9 µM (active) in assay [19] and 15.5 µM (active) in [14]. Moreover, the Potency result in assay [16] and in assay [13] was “inactive” in each case.
Regarding `CC(C)N1C(=O)N(c2ccccc2)CSC1=NC(C)(C)C`, the Potency entry in [1], in [2], in assay [3], in assay [4], in [5] and in assay [6] was “inactive” in each case. The Potency result in assay [7], in assay [16], in assay [9], in [17], in assay [10] and in assay [11] was “inactive” in each case. The Potency entry in assay [12], in assay [13] and in assay [14] was “inactive” each time. In addition, the Potency in assay [15] was 21.9 µM (active); in assay [18], 19.5 µM (active).
On to `CC(=O)[O-].CC(=O)[O-].[Hg+2]`, for which the Potency in assay [1] was 5.49 µM (active); in assay [2] it was 2.45 µM (active); in [15] it was 1.55 µM (active); in [3], 21.9 µM (active); in assay [4], 2.75 µM (active); in assay [5], 2.19 µM (active). Also, the Potency in [6] was 2.19 µM (active); in assay [7], 1.55 µM (active); in [8] it was 7.76 µM (active); in assay [17], 1.74 µM (active); in assay [10], 43.6 µM (active); in assay [11], 2.45 µM (active). The Potency in [19] is 2.19 µM (active); in assay [12], 24.5 µM (active); in [13], 30.9 µM (active); in assay [14], 3.09 µM (active). Further, the Potency entry in [9] is “inactive”.
For `Oc1c(Cl)c(Cl)cc(Cl)c1Cl`, the Potency in assay [1] was 42.5 µM (active); in assay [15], 47.6 µM (active); in [18] it was 47.6 µM (active). The Potency entry in assay [2], in assay [4], in [5], in assay [6], in assay [7] and in [16] was “inactive” throughout. The Potency entry in [9], in assay [17], in [10], in assay [11], in assay [13] and in [14] was “inactive” each time.
As to `CCCN(CCC)c1c([N+](=O)[O-])cc(S(N)(=O)=O)cc1[N+](=O)[O-]`, the Potency in assay [1] is 39.7 µM (active); in [2], 24.5 µM (active); in assay [15], 35.4 µM (active); in assay [3] it was 23.3 µM (active); in assay [5] it was 43.6 µM (active); in assay [6] it was 13.1 µM (active). In addition, the Potency in assay [7] is 11 µM (active); in assay [8], 26.2 µM (active); in assay [17] it was 26.2 µM (active); in [11], 24.5 µM (active); in [18], 23.3 µM (active); in [19], 31.6 µM (active). For the same compound, the values for the Potency in assay [12] and in [14] were 52.2 µM (active) and 23.3 µM (active), respectively. Besides, the Potency entry in [16], in assay [9] and in assay [13] was “inactive” each time.

For the origin of these results see PubChem BioAssay (Tox21).
